About 7,900 targets were measured; listed, in parts, are those with a hit and a random draw of the rest. About 0.6% of all pairs of compound and target were hits. A number with no mark means an inactive call.
Tests used:
Experiment in all cases: log2 fold change, soluble protein after heating vs DMSO (PISA); higher = thermal stabilisation; K562 cells, 10 uM, 30 min; active = over 0.2 and 3.5 SD of the protein, either way, in both replicates (recomputed)
saracatinib = compound: CN1CCN(CCOc2cc(OC3CCOCC3)c3c(Nc4c(Cl)ccc5c4OCO5)ncnc3c2)CC1 [saracatinib]
Summary of the method: (§1)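 Aliquots of K562 cells (2×10^6 cells/mL) treated with 10 μM compound for 30 min were heated for 3 min over 48°C-58°C. After pooling and extraction in PBS with 0.5% NP-40 at 4°C, soluble protein from a 21,000xg, 90 min spin was quantified by TMTpro 16plex LC-MS/MS with channel sums equalised. Thermal stability is expressed against control samples, from duplicates, as a log2 fold change.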

sotrastaurin = compound: CN1CCN(c2nc(C3=C(c4c[nH]c5ccccc45)C(=O)NC3=O)c3ccccc3n2)CC1 [sotrastaurin]
Summary of the method: as §1

alvocidib = compound: CN1CC[C@H](c2c(O)cc(O)c3c(=O)cc(-c4ccccc4Cl)oc23)[C@H](O)C1 [alvocidib]
Summary of the method: as §1

Tubastatin A = compound: CN1CCc2c(c3ccccc3n2Cc2ccc(C(=O)NO)cc2)C1 [Tubastatin A]
Summary of the method: as §1

[1] = compound: CNC(=O)C1=CC=CC=C1NC2=NC(=NC=C2Cl)NC3=C(C=C(C=C3)N4CCOCC4)OC
Summary of the method: as §1

defactinib = compound: CNC(=O)c1ccc(Nc2ncc(C(F)(F)F)c(NCc3nccnc3N(C)S(C)(=O)=O)n2)cc1 [defactinib]
Summary of the method: as §1

rucaparib = compound: CNCc1ccc(-c2[nH]c3cc(F)cc4c3c2CCNC4=O)cc1 [rucaparib]
Summary of the method: as §1

[2] = compound: CNc1nc(-c2ccc3c(N)n[nH]c3c2)cc(N2C[C@@H](C(=O)NC3CCCCC3)CC[C@H]2C)n1
Summary of the method: as §1

encorafenib = compound: COC(=O)N[C@@H](C)CNc1nccc(-c2cn(C(C)C)nc2-c2cc(Cl)cc(NS(C)(=O)=O)c2F)n1 [encorafenib]
Summary of the method: as §1

[3] = compound: COC(=O)[C@H](CCSC)NC(=O)C1=C(C=C(C=C1)NC[C@H](CS)N)C2=CC=CC=C2
Summary of the method: as §1

Chain of UniProt Q9Y6H3 (Q9Y6H3 whole entry, looked up): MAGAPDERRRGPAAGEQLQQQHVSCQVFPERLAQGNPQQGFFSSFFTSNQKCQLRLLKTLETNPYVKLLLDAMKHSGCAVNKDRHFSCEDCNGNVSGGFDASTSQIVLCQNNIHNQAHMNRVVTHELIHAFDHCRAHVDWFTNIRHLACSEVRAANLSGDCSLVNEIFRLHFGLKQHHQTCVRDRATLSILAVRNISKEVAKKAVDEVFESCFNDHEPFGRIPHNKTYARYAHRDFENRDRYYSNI
Chain of UniProt P42025 (P42025 whole entry, looked up): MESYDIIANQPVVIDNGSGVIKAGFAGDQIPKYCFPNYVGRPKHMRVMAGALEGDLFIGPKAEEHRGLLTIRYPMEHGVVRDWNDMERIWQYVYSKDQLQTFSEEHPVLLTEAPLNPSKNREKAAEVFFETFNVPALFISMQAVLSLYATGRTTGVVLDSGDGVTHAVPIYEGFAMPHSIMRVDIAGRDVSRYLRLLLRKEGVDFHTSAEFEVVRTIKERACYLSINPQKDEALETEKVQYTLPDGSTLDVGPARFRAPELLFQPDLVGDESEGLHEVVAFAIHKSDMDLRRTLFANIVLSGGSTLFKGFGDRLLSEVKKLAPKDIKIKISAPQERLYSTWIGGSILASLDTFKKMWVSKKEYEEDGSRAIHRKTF
Chain of UniProt Q9Y6E2 (Q9Y6E2 whole entry, looked up): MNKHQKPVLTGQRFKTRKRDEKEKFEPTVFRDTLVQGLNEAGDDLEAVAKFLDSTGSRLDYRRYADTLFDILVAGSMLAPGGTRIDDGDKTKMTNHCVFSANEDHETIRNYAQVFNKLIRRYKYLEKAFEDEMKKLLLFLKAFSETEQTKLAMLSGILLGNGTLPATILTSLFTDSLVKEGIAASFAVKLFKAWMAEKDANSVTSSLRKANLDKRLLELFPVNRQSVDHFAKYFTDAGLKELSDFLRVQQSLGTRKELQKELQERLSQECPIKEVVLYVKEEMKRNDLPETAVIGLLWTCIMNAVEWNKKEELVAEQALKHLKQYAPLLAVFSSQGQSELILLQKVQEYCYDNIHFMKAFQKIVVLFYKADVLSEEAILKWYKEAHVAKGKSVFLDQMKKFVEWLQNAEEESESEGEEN
Chain of UniProt P18085 (P18085 whole entry, looked up): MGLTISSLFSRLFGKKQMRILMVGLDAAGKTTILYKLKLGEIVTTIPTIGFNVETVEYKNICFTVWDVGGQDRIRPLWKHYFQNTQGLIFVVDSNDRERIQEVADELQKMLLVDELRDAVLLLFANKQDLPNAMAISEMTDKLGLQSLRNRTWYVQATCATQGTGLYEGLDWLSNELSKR
Chain of UniProt Q9UNA0 (Q9UNA0 whole entry, looked up): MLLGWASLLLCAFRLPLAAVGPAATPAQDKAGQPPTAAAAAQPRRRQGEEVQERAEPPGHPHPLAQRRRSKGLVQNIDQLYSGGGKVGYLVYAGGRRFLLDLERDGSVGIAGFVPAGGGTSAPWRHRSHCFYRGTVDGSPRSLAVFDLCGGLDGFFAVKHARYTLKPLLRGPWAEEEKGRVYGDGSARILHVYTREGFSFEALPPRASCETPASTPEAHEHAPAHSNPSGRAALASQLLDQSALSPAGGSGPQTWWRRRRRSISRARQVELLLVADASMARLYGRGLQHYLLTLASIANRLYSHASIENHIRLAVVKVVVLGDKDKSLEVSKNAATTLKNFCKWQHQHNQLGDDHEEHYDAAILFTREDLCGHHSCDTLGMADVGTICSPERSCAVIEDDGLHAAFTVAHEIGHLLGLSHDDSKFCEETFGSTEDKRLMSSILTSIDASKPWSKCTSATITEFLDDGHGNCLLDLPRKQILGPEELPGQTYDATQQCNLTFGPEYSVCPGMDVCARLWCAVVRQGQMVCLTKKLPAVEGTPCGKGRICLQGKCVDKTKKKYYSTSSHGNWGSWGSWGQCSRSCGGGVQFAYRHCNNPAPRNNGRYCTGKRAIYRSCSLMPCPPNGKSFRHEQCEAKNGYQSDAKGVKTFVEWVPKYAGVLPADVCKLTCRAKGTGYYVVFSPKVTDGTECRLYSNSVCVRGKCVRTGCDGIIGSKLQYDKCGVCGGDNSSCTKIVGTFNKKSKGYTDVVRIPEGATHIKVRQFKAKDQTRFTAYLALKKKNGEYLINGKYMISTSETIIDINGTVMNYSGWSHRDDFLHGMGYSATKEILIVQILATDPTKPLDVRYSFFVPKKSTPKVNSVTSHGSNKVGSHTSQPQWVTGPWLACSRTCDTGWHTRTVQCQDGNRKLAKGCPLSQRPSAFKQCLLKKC
Chain of UniProt O00170 (O00170 whole entry, looked up): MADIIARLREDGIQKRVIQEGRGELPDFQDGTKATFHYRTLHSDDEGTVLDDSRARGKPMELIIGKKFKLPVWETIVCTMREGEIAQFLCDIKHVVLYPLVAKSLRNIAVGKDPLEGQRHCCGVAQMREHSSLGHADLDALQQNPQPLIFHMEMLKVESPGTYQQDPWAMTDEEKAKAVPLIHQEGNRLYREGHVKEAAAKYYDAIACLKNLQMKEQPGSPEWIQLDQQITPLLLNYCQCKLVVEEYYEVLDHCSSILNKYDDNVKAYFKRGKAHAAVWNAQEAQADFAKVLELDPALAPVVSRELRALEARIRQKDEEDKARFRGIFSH
Chain of UniProt Q9Y3D8 (Q9Y3D8 whole entry, looked up): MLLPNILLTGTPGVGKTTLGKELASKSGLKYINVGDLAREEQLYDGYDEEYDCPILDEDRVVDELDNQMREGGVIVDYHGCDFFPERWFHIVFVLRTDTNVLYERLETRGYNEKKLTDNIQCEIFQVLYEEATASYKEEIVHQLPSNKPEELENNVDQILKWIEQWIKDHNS
Chain of UniProt Q9NVI7 (Q9NVI7 whole entry, looked up): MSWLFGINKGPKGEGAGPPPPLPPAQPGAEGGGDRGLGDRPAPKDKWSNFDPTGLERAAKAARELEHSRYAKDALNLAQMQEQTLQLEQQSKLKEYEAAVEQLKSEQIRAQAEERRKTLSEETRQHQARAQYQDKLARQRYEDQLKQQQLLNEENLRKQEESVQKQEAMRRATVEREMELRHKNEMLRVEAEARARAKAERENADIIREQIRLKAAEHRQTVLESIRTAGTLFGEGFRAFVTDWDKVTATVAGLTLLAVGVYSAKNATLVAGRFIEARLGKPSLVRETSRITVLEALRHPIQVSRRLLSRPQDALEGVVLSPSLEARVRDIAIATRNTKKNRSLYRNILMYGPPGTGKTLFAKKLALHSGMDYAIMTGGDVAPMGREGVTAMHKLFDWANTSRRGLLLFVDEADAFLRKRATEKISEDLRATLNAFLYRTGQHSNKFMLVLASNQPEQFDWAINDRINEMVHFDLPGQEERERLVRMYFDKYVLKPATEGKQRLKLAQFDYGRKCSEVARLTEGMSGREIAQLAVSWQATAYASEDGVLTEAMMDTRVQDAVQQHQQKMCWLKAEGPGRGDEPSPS
Chain of UniProt Q6P6C2 (Q6P6C2 whole entry, looked up): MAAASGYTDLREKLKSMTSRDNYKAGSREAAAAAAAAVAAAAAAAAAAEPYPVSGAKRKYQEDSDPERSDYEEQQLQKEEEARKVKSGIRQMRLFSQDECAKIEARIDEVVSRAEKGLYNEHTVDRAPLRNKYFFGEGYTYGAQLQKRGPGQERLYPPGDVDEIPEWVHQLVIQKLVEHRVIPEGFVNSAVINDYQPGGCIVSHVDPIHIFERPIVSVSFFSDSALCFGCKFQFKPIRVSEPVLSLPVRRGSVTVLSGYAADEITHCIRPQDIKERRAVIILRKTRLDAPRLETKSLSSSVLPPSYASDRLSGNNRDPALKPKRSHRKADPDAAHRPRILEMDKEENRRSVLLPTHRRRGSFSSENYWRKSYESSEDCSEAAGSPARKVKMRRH
Chain of UniProt Q96CW1 (Q96CW1 whole entry, looked up): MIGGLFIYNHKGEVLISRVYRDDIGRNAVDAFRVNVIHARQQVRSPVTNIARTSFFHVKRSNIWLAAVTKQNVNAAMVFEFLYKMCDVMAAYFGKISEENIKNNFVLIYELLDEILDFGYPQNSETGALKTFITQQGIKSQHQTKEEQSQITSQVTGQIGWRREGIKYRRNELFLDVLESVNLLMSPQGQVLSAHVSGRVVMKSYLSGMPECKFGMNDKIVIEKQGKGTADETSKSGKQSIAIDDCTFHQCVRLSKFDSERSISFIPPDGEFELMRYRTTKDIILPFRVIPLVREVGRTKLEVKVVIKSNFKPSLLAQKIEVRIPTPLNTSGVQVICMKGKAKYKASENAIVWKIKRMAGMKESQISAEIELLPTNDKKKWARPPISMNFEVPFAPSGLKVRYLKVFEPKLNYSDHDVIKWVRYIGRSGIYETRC
Chain of UniProt Q66PJ3 (Q66PJ3 whole entry, looked up): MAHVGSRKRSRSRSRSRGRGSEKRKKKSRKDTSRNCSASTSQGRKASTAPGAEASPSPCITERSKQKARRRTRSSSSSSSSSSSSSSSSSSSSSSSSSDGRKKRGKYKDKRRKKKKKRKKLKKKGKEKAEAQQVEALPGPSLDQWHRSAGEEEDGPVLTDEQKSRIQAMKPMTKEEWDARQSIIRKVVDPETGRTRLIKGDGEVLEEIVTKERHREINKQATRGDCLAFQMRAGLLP
Chain of UniProt Q96GS6 (Q96GS6 whole entry, looked up): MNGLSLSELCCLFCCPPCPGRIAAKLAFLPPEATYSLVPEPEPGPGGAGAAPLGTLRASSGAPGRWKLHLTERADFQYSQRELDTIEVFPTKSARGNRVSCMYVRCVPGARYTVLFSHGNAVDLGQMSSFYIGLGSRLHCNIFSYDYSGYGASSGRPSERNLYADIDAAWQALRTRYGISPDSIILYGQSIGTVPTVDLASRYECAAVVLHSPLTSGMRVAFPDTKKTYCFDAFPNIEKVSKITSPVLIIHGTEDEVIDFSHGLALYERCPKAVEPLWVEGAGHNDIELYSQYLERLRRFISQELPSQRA
Chain of UniProt P24666 (P24666 whole entry, looked up): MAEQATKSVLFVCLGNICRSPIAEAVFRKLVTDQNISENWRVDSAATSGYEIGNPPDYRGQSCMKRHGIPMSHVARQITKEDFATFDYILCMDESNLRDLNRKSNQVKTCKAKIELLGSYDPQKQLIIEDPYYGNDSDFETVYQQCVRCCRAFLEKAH

Target | log2 fold change (saracatinib) | log2 fold change (sotrastaurin) | log2 fold change (alvocidib) | log2 fold change (Tubastatin A) | log2 fold change [1] | log2 fold change (defactinib) | log2 fold change (rucaparib) | log2 fold change [2] | log2 fold change (encorafenib) | log2 fold change [3]
ATAD3A isoform 2 (UniProt Q9NVI7) | 0.001 | -0.053 | 0.102 | 0.04 | -0.139 | 0.05 | 0.252 | -0.017 | 0.154 | -0.046
ACSL1 (UniProt P33121) | 0 | 0.029 | -0.083 | -0.075 | -0.003 | -0.025 | -0.021 | -0.025 | 0.031 | 0.042
AP2M1 (UniProt Q96CW1) | 0.032 | 0.008 | 0.017 | 0.002 | 0.005 | 0.016 | 0.026 | 0.001 | 0.008 | -0.014
ATP23 (UniProt Q9Y6H3) | 0.029 | 0.04 | -0.031 | -0.056 | 0.055 | 0.028 | 0.096 | 0.041 | 0.001 | 0.01
AP2B1 isoform 2 (UniProt P63010) | 0.057 | -0.003 | 0.017 | 0.001 | 0.022 | 0.005 | 0.043 | -0.011 | 0.027 | 0.005
AK6 (UniProt Q9Y3D8) | -0.154 | -0.121 | -0.045 | 0.03 | 0.018 | -0.095 | 0.092 | -0.053 | 0.095 | -0.09
ADPRHL2 (UniProt Q9NX46) | 0.039 | -0.001 | -0.003 | 0.031 | 0.049 | 0.015 | -0.085 | -0.026 | -0.009 | -0.116
ATAD3B (UniProt Q5T9A4) | -0.047 | -0.101 | 0.091 | -0.009 | -0.084 | 0.096 | 0.25 | 0 | 0.125 | 0.033
ATG9A (UniProt Q7Z3C6) | 0.016 | -0.084 | -0.086 | 0.067 | -0.029 | -0.09 | -0.008 | -0.052 | 0.055 | -0.013
ARHGAP4 isoform 2 (UniProt P98171) | -0.094 | 0.115 | 0.089 | -0.172 | -0.096 | 0.22 | -0.062 | -0.139 | 0.047 | 0.097
ALKBH5 (UniProt Q6P6C2) | -0.006 | -0.044 | 0.092 | 0.118 | -0.185 | 0.021 | 0.11 | 0.035 | -0.048 | 0.003
ABHD17A isoform 2 (UniProt Q96GS6) | 0.002 | 0.01 | 0.04 | 0.065 | -0.595 (active) | -0.008 | 0.017 | -0.052 | 0.104 | 0.059
AIP (UniProt O00170) | 0.009 | -0.038 | -0.079 | 0.034 | 0.028 | -0.068 | -0.015 | -0.046 | 0.065 | -0.025
ARF4 (UniProt P18085) | 0.052 | 0.028 | -0.005 | 0.011 | 0.028 | -0.005 | -0.051 | -0.004 | 0 | -0.032
ATP1A1 (UniProt P05023) | 0.046 | 0.039 | -0.034 | -0.026 | -0.026 | -0.024 | -0.009 | 0.011 | -0.001 | 0.014
ARHGAP1 (UniProt Q07960) | -0.015 | -0.03 | -0.057 | 0.044 | -0.032 | -0.046 | 0.005 | -0.019 | 0.001 | -0.014
ATP1A4 (UniProt Q13733) | 0.066 | -0.088 | 0.015 | -0.017 | 0.151 | 0.033 | -0.076 | -0.108 | 0.021 | 0.118
ACTR1B (UniProt P42025) | 0.012 | -0.025 | -0.058 | -0.004 | 0 | -0.005 | -0.037 | -0.012 | -0.048 | -0.075
AHSA1 (UniProt O95433) | 0.022 | 0.014 | -0.039 | -0.003 | 0 | -0.061 | -0.084 | 0.011 | 0.02 | -0.008
ACSM3 (UniProt Q53FZ2) | 0.031 | 0.018 | -0.021 | 0.009 | 0.053 | -0.148 | 0.142 | -0.09 | 0.021 | -0.064
ABCC5 (UniProt O15440) | 0.107 | -0.028 | 0.007 | 0.002 | -0.02 | 0.019 | 0.116 | -0.003 | -0.039 | 0.026
BZW2 (UniProt Q9Y6E2) | -0.007 | -0.032 | -0.086 | -0.004 | -0.006 | -0.057 | -0.022 | 0.001 | 0.058 | -0.026
AKAP8L (UniProt Q9ULX6) | -0.127 | -0.203 | -0.21 | 0.055 | -0.097 | -0.477 (active) | -0.008 | 0.027 | 0.025 | 0.049
ADAMTS5 (UniProt Q9UNA0) | -0.107 | -0.004 | 0.007 | 0.222 | -0.13 | -0.021 | -0.04 | -0.048 | -0.136 | 0.028
BRD8 isoform 2 (UniProt Q9H0E9) | -0.06 | 0.058 | 0.012 | -0.296 | 0 | -0.064 | -0.015 | -0.021 | 0.028 | 0.145
BECN1 (UniProt Q14457) | 0.013 | -0.038 | -0.262 | -0.065 | -0.029 | -0.054 | -0.014 | -0.013 | 0.001 | 0.018
BCCIP isoform 2 (UniProt Q9P287) | -0.004 | -0.044 | 0.031 | -0.036 | 0.013 | -0.019 | 0.087 | -0.005 | 0.037 | -0.024
BOP1 (UniProt Q14137) | 0.011 | -0.043 | -0.082 | -0.013 | 0.015 | -0.157 | 0.066 | -0.016 | 0.155 | 0.046
ACP1 isoform 2 (UniProt P24666) | -0.175 | -0.11 | 0.013 | 0.111 | 0.038 | -0.047 | 0.019 | 0.059 | 0.064 | 0.024
ARL6IP4 (UniProt Q66PJ3) | -0.026 | 0.023 | -0.024 | -0.024 | -0.05 | -0.038 | 0.01 | -0.002 | -0.059 | 0.016

Source: the supplement of paper PMC10849652
